Screens deposited in PubChem BioAssay by National Center for Advancing Translational Sciences (NCATS).
TRHR PAM: allosteric enhancers of human TRH receptor. TRHR cells, fluo-8 calcium fluorescence, EC20 TRH enhancement. enhancement, % at 2 µM. AID 493056. hit rate 0.66% among 360,000; in the data active means enhancement above about 30%; further: 0% is about no effect
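TRHR-expressing cells loaded with fluo-8 calcium dye were read kinetically (ex 480/em 530) during compound addition, then stimulated with an EC20 of TRH (10 nM final). Enhancement of the Gq-mediated intracellular calcium response was scored.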
D1 agonist: agonists of human D1 dopamine receptor | P21728 | HEK293 T-REx D1 cells, calcium flux, agonist mode | activation, % at 2 µM | hit rate 1% among 360,000 | AID 504660; further: 0% is about no effect
Target sequence (P21728 whole entry, looked up): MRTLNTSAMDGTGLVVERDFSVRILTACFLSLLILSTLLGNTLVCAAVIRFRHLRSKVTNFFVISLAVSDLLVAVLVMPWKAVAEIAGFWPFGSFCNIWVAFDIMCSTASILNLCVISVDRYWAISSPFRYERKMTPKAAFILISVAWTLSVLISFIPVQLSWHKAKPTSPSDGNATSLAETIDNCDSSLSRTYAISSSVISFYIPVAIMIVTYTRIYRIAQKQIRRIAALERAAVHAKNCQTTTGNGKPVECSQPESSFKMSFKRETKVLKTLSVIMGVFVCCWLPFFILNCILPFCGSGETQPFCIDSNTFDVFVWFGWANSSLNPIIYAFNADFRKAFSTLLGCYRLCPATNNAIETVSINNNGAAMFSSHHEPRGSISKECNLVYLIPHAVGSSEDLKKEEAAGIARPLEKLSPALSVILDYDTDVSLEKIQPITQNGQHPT
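Agonism was scored from calcium flux recorded over 180 s (1 read/s) after pintool compound addition, following a 10-cycle baseline. Cells were inducible force-coupled HEK293 TREx D1, plated overnight at 30 C and loaded with no-wash calcium dye.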
D1 antag: blocks dopamine activation of the human D1 receptor; P21728; HEK293 TREx D1 cells, calcium flux, dopamine EC80; hits give low values; activity change, negative = inhibition, % at 10 µM; hit rate 3.2% among 360,000; in the data active means activity change below about -30%; further: on the % scale 0 is the no-effect control and ±100 the full control effect
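Antagonism measured as reduced calcium response to an EC80 dopamine addition following 180 s compound pre-read; cells were inducible HEK293 Trex D1 plated overnight at 30 C, read kinetically at 1 cycle/sec.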
TRHR ag: activates the human TRH receptor. TRHR cells, calcium flux fluo-8, FDSS agonist mode. hit rate 0.18% among 360,000. P34981. activation, % at 2 µM; further: 0% is about no effect
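Steps: seed TRHR cells overnight; add fluo-8 no-wash Ca dye, RT 30 min–1.5 h; record 10 s baseline; pin-transfer compounds; monitor fluorescence 1 cycle/s for the agonist window. Calcium increases flag candidate agonists.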
D1 PAM: human D1 dopamine receptor positive modulation | potentiation, % at 10 µM | HEK293 TREx D1 cells, calcium flux, dopamine EC20 potentiation | hit rate 0.036% among 360,000; in the data active means potentiation above about 30%; further: 0% is about no effect
Active calls of the source: *; . = no result given. This is a sample that favours compounds with a hit; in the whole collection about 4.6% have one here. Unless noted, no stated cut-off is given here; in the data, active means activation above about 30%; inactive means the rest.

SMILES	TRHR PAM	D1 agonist	D1 antag	TRHR ag	D1 PAM
Cc1ccc(NC(=O)CCS(=O)(=O)c2cccc3nonc23)cc1Cl	5.3	5.8	-3.3	-2.1	-2.5
CCCN1CCN(CCCNC(=O)CN2C(=O)c3cccnc3Oc3ccc(Cl)cc32)CC1	1.8	6.0	-3.2	-1.1	2.6
Cc1cc(=O)c(C(=O)O)nn1-c1cccc(C(F)(F)F)c1	-1.4	-0.5	12.8	0.1	-2.9
CN(C)c1ccc(/C=C(\C#N)c2nc3ccccc3c(=O)[nH]2)cc1	-0.9	96.9*	-26.7	37.6*	5.8
CCOC(=O)c1ccccc1-n1c(C)cc(C2N=C(N)Nc3nc4ccccc4n32)c1C (stereo not given)	0.8	2.2	-35.6*	0.1	-5.5
C/C(=N\NC(=O)c1ccco1)c1ccc(NC(=O)C(F)(F)F)cc1	38.9*	5.2	-18.4	-0.1	-3.9
CCOc1ccc2oc(=O)cc(CN3CCN(c4ccccc4OC)CC3)c2c1	46.5*	0.9	18.5	-1.5	2.7
O=C(NCCn1ccc2ccccc21)c1ccc(Cl)cc1	0.0	-0.3	-34.1*	-0.1	-4.0
O=C(/C=C/c1ccccc1)N/C(=C\c1ccco1)C(=O)O	-1.4	2.4	6.8	-1.1	3.2
Cn1cc(C(=O)c2ccccc2)cc1-c1nc2ccccc2n1C	2.2	5.0	-30.5*	0.3	1.1
O=C(O)COc1ccc(/C=N/NC(=O)COc2nsnc2N2CCOCC2)cc1	-2.6	3.4	-4.6	-2.2	-3.5
CCCCc1c(O)nc(N2CCN(Cc3ccccc3)CC2)[nH]c1=O	5.3	1.6	14.7	-0.2	-3.9
CCOc1ccc(-c2cc3c(=O)n(Cc4nc(-c5ccccc5OCC)oc4C)ccn3n2)cc1Cl	-5.7	2.1	5.9	0.6	0.6
CCOC(=O)c1ccc(NCc2ccc3c(c2)OCO3)cc1	1.2	5.6	-27.1	-0.5	-3.1
Cc1ccc(C)c(NC(=O)c2cc(-c3ccccc3O)n[nH]2)c1	-0.8	2.2	-22.1	1.1	-7.2
O=C(CCNC(=O)c1ccco1)Nc1ccc(OC(F)F)c(Cl)c1	-5.8	2.3	-31.0*	-0.1	-7.7
Cc1cc(C)c(C(=O)NC2CCCc3c2cnn3-c2cccc(C)c2C)o1 (stereo not given)	-1.0	1.6	-9.5	1.7	-1.1
CCOC(=O)c1c(NC(=O)CSc2nc3ccccc3c(=O)n2-c2ccccc2)sc(C(C)=O)c1C	11.4	1.5	4.3	-0.6	2.0
Cc1cccn2c(=O)nc(SCC(=O)c3ccc(Cl)cc3)nc12	1.0	0.2	-2.6	-1.8	-7.0
Nc1c(C(=O)Nc2ccc3c(c2)OCCO3)nnn1Cc1ccccc1Cl	7.3	18.5	5.9	1.6	0.5
Cn1c(=O)n(CCOc2ccc([N+](=O)[O-])cc2)c2ccccc21	11.4	0.0	-59.1*	-0.4	-12.2
C=CCN1C(=O)c2cccc3c(N4CCCCC4)ccc(c23)C1=O	-1.2	88.6*	-12.0	34.5*	-5.5
C/C(CC(=O)NC1CCCC1)=N\NC(=O)c1ccc([N+](=O)[O-])c(Cl)c1	37.6*	0.8	19.9	-0.1	-4.7
O=C(O)C1CCCCC1C(=O)OCCCCOC(=O)C1CCCCC1C(=O)O (stereo not given)	2.1	1.0	-30.9*	0.3	-5.2
CC(O/N=C/c1ccccc1OC(F)F)C(=O)Nc1cccc(S(=O)(=O)N2CCOCC2)c1 (stereo not given)	-1.8	2.4	-27.3	-0.1	-9.0
SMILES	TRHR PAM	D1 agonist	D1 antag	TRHR ag	D1 PAM
COCCCNC(=O)C1CCN(c2nc(C)cc(C)n2)CC1	36.5*	1.9	24.0	0.7	0.7
FC(F)(F)C(F)(F)C(F)(F)c1nnc2ccc(N3CCOCC3)nn12	4.2	1.6	-73.3*	-0.1	-5.5
O=C(NNc1c([N+](=O)[O-])cc(C(F)(F)F)cc1[N+](=O)[O-])c1ccco1	-4.0	21.0	-35.9*	2.3	4.6
N#Cc1c(Oc2ccc3ccccc3c2)sc(C(=O)c2ccccc2)c1N	4.1	4.1	5.5	0.4	-0.8
c1ccc(NC2=NCCN2CCCC2CCCCC2)cc1	-2.5	32.9*	-5.3	1.4	-3.1
CCSc1nnc2c(n1)OC(c1ccc(OC)c(OC)c1)N(C(C)=O)c1ccccc1-2 (stereo not given)	6.9	-2.4	-30.3*	-1.0	1.8
O=C(N/N=C/c1ccco1)C1(O)c2ccccc2-c2ccccc21	-1.0	1.5	11.9	-0.1	-1.4
COc1ccccc1NC(=O)OCC#CCOC(=O)Nc1ccccc1OC	1.8	22.6	-58.4*	-1.4	-3.6
O=C(/C=C/c1cccc([N+](=O)[O-])c1)N1CCN(Cc2ccc3c(c2)OCO3)CC1	-5.3	2.5	-34.1*	-1.5	-8.7
COc1cc(CCCN2C(=O)C(=O)NC[C@@H]2C(C)O)cc(OC)c1OC (stereo not given in full)	-0.1	5.6	-37.2*	0.2	-2.6
COCCCNC(=O)c1ccc(-n2nc(C(F)(F)F)cc2-c2cccs2)cc1	-0.1	10.6	-1.6	-0.7	-6.6
O=C(NCCCN1CCCC1=O)c1cccc(S(=O)(=O)N2CCN(c3ccccc3)CC2)c1	13.8	1.3	-44.1*	-0.3	-4.3
CCN(CC)C(=O)Cn1cc(C(=O)C(=O)NCCCN2CCOCC2)c2ccccc21	-1.3	1.8	-34.1*	-0.1	0.2
COc1ccc(-n2nc(C(=O)NCC(=O)NC3CCCCC3)c3ccccc3c2=O)c(OC)c1	0.2	1.6	-2.2	-0.5	-0.5
O=C(COC(=O)c1c2c(nc3ccccc13)/C(=C/c1ccco1)CC2)NC1CCCC1	3.9	1.5	-49.0*	0.1	-7.9
COc1ccc(C(=O)c2sc(Nc3ccccc3)nc2N)cc1	8.5	4.3	12.5	0.8	-2.2
CCCn1c(-c2nonc2N)nc2ccccc21	-4.0	0.9	-61.9*	0.3	-7.3
CN(CCc1ccccn1)C(=O)Nc1cc(Cl)cc(Cl)c1	-2.2	-0.2	-22.1	-1.1	-3.6
CCOc1cc(/C=C2\SC(=S)N(NC(=O)c3cccnc3)C2=O)ccc1O	-3.8	20.4	2.0	8.3	1.8
CCc1ccc(S(=O)(=O)N(C(=O)c2ccncc2)c2ccc3oc(C)c(C(=O)OC)c3c2)cc1	-4.5	1.0	-2.2	-0.6	-1.6
COc1ccc(N2CCN(c3ncnc4c3nnn4Cc3ccccc3Cl)CC2)cc1	5.5	8.3	-41.8*	-0.4	-12.0
CCn1nc(C)cc1C(=O)N1CCCC(N2CCN(c3cccc(Cl)c3)CC2)C1 (stereo not given)	-1.3	2.7	-53.7*	-0.6	-10.9
CC(C)OC(=O)/C(C#N)=C/c1cn(C)c2ccccc12	-3.1	0.7	-38.7*	-0.2	-0.2
O=C(O)c1ccccc1-c1ccccc1C(=O)Nc1ccc(-c2nc3cc(Cl)ccc3o2)cc1	1.1	6.5	-30.5*	0.6	-4.1
